# Data: PubChem BioAssay (Tox21)
# Inconclusive results are not listed. Activity calls are given as the source filed them. Calls come from the whole dose curve.
# Target: D(2) dopamine receptor (Homo sapiens) (UniProt P14416)
# Assay: Dopamine D2 receptor (DRD2) small molecule agonists, cell-based qHTS assay (AID 1963594); note: nearly all actives have a fitted effect of over 35% in size
# Details: HEK293-DRD2 cAMP HTRF, agonist mode, 30 min; series mostly up to 92.4 µM; activation: at the top concentration
# From the text: National Center for Advancing Translational Sciences [NCATS]
# Division of Preclinical Innovation [DPI]
# U.S. Environmental Protection Agency [EPA]
# National Institutes of Environmental Health Sciences [NIEHS]
# National Toxicology Program [NTP]
# U.S. Food and Drug Administration [FDA]
# DRD2 is the D2 subtype of the dopamine receptor, which is coupled to Gi subtype of G protein-coupled receptor. This G protein-coupled receptor inhibits adenylyl cyclase activity. The DRD2-HEK293 cell line stably expressing D2 dopamine receptor can be used for screening agonists and antagonists of interactions between D2 and its ligands. The Hek293-DRD2 cAMP assay is based on HTRF technology. It measures changes of cAMP accumulation in response to Gi coupled GPCR activation or inhibition.
# Tox21 Assay Protocol Summary:
# DRD2-Hek293 cells were dispensed at 600 cells/3uL/well in 1536-well white plates using a Multidrop Dispenser. After the assay plates were incubated at a 37 C/5% CO2 incubator for 24 h, 1 uL of Ro20-1724 at final concentration of 0.1 mM was transferred to the assay plate by a Flying Reagent Dispenser. Following Ro20-1724 addition, 23 nL of compound dissolved in DMSO, positive controls or DMSO only was added to the assay plates via Wako pintool station. The assay plates were incubated at room temperature for 10 min. Next, 1 uL of NKH477 at 200nM was added into the plates. After the assay plates were incubated at room temperature for an additional 30 min, 2.5 ul/well of cAMP-d2 and 2.5 ul/well of anti-cAMP-cryptate were added respectively into the assay plates using a Flying Reagent Dispenser. The plates were incubated at room temperature for 1 h. The fluorescence intensity in the plates was measured at 340 nm excitation and 665 & 620 nm emission by an Envision plate reader.
# % is set by controls: 0 for no effect and ±100 for the full control effect; potency is the fitted concentration of half-maximal effect.
# D(2) dopamine receptor (Homo sapiens), sequence (P14416 whole entry, looked up): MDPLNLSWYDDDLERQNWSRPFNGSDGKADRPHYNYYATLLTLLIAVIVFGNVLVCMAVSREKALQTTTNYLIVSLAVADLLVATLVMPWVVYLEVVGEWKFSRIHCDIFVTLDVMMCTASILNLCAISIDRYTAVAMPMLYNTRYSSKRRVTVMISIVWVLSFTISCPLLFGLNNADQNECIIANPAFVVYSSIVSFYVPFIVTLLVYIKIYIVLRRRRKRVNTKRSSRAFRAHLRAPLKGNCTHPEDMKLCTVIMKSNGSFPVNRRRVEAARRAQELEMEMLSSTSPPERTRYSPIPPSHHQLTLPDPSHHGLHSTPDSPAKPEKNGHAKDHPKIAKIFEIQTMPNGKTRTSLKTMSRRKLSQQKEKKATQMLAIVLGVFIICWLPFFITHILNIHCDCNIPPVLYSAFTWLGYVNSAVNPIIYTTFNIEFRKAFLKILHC
SMILES,activation,Potency
CCN(C(C)=O)c1cccc(-c2ccnc3c(C#N)cnn23)c1,8.71% [at 42.5 µM] (inactive),
Cc1ncc(C[n+]2csc(CCO)c2C)c(N)n1,5.25% (inactive),
ClCc1ccccc1Cl,-2.91% (inactive),
CC(=O)OC1(c2ccccc2)CCN(CCc2ccccc2)CC1,15.3% (inactive),
COc1cc(CC(C)N)c(OC)cc1Br (stereo not given),,20 µM (active)
C[C@H]1CCC[C@H](O)CCCCCc2cc(O)cc(O)c2C(=O)O1,-1.56% (inactive),
ClCCCCl,-1.36% (inactive),
[O-][Br+2]([O-])O,-1.02% [at 42.5 µM] (inactive),
CO/C=C(/C(=O)OC)c1ccccc1COc1cccc(C(F)(F)F)n1,-18.7% (inactive),
CN(CCCC(O)c1cccnc1)N=O (stereo not given),-3.08% (inactive),
C/C=C/C=O,-1.17% (inactive),
ClC(Cl)(Cl)Cl,-3.08% (inactive),
C[N+](C)=CCl,2.61% (inactive),
CCOC(=O)C(SP(=S)(OC)OC)c1ccccc1 (stereo not given),1.23% (inactive),
SCc1ccco1,-3.47% (inactive),
CN1C(=S)CN=C(c2ccccc2)c2cc(Cl)ccc21,-8.85% [at 42.5 µM] (inactive),
FC(F)(F)c1cccc(C2=CCN(CCc3ccc4ccccc4c3)CC2)c1,-11.9% [at 42.5 µM] (inactive),
CCOc1cc(OP(=S)(OC)OC)nc(CC)n1,0.731% (inactive),
c1coc(-c2nc3ccccc3[nH]2)c1,5.67% (inactive),
Cn1c(CCCC(=O)O)nc2cc(N(CCCl)CCCl)ccc21,-0.618% [at 42.5 µM] (inactive),

SMILES,activation,Potency
CC(C)CC(C)N (stereo not given),1.85% (inactive),
C#CC(O)(C=CCl)CC (stereo not given),-2.84% [at 42.5 µM] (inactive),
CN1CCc2cc(Cl)c(O)cc2[C@H]2c3ccccc3CC[C@@H]21,-12.5% [at 42.5 µM] (inactive),
O=CCCl,3.06% (inactive),
C=CC[C@]1(O)CC[C@H]2[C@@H]3CCC4=CC(=O)CCC4=C3C=C[C@@]21C,8.69% [at 42.5 µM] (inactive),
C=CC(=O)N(C)C,1.25% (inactive),
Cc1ccc2ccccc2c1C,,inactive
ClCC(Cl)Cl,-1.63% (inactive),
CCC(OC(C)=O)C(CC(C)NC)(c1ccccc1)c1ccccc1 (stereo not given),-1.05% (inactive),
CCC/C(=N\OCC)C1=C(O)CC(CC(C)SCC)CC1=O (stereo not given),-1.63% (inactive),
CCCSP(=O)(OCC)Oc1ccc(Br)cc1Cl (stereo not given),1.22% [at 42.5 µM] (inactive),
C=CCOC(=O)C(C)(C)OC(=O)c1cc(-n2c(=O)cc(C(F)(F)F)n(C)c2=O)ccc1Cl,-10.7% (inactive),
C=COC(C)=O,-1.32% (inactive),
CC(C)(C)OC(=O)c1ncn2c1[C@@H]1CCCN1C(=O)c1c(Br)cccc1-2,3.92% [at 42.5 µM] (inactive),
CC1N=C(N)OC1c1ccccc1 (stereo not given),-1.27% (inactive),
CC(C)(Cl)[N+](=O)[O-],-3.82% (inactive),
C=CC(=C)C,-1.29% (inactive),
CCOC(=O)c1cn2nc(OP(=S)(OCC)OCC)cc2nc1C,-0.0862% (inactive),
O=C1OC(c2ccc(O)c(S(=O)(=O)O)c2)(c2ccc(O)c(S(=O)(=O)O)c2)c2c(Br)c(Br)c(Br)c(Br)c21,1.31% [at 42.5 µM] (inactive),
ClCBr,0.923% (inactive),
